Screening results (PubChem)
Compounds with a hit are over-represented: about 11% of the library has one in this group of screens.
MCF10A rereplic = inducers of DNA re-replication in MCF 10A breast cells; MCF 10A DNA re-replication, Hoechst nuclear intensity, 48 h; Potency, µM (series often up to 46.1 µM), most hits filed as activators; 350,000 tested, 2.9% active; AID 624296; note: nearly all actives have a fitted effect of over 50% in size
IL-1B inflam inh = inhibitors of inflammasome signaling (IL-1 beta secretion). 360,000 tested, 4.7% active. activity change, % at 57.5 µM. THP-1 LPS/ATP IL-1B secretion, AlphaLISA, 16 h; active compounds read low. AID 743279; in the data active = activity change below about -50%; inconclusive = mostly about -30% to -49%
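Secreted IL-1B measured by AlphaLISA bead assay after 16 h compound exposure of THP-1 cells; compounds (final up to 57.5 uM) added 1 h before LPS (250 ng/mL) and ATP (1.25 mM) stimulation; lower signal means less secretion.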
RORgamma inh = ROR gamma (mouse) transcription inhibition. P51450. Drosophila S2 Gal4-RORgamma UAS-luciferase reporter, 20 h. Potency, µM (top dose mostly 53.6 µM), actives largely listed as inhibitors. 310,000 tested, 5.4% active. AID 2551; note: nearly all actives have a fitted effect of over 60% in size
Target sequence (P51450 whole entry, looked up, the tested form may be a part): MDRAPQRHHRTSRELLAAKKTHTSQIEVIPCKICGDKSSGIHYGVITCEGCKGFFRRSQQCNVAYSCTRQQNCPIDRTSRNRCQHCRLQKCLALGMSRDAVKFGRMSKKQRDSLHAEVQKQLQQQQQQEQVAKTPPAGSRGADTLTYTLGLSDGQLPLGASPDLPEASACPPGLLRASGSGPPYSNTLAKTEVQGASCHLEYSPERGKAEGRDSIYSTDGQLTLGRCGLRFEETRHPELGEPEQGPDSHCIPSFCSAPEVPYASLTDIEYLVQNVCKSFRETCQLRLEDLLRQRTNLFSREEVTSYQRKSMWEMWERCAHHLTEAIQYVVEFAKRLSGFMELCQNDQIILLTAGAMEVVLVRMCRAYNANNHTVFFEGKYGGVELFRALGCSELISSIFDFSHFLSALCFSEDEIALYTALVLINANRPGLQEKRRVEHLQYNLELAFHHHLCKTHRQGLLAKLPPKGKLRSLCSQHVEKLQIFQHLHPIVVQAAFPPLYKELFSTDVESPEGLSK
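Stable Schneider cell line, Gal4 DNA-binding domain fused to ROR gamma, UAS-luciferase. Cmpd 1 hr RT → CuSO4 700 uM final → 20 hr RT → luciferase reagent 10 min → luminescence.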
SW480 rereplic = DNA re-replication induction in SW480 cells; SW480 DNA re-replication, Hoechst DNA content imaging, 48 h; Potency, µM (titrated, usually from 46.1 µM), actives largely listed as activators; 340,000 tested, 1.8% active; AID 624297; note: nearly all actives have a fitted effect of over 55% in size
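DNA re-replication was detected as more nuclei of elevated Hoechst intensity after 48 hr exposure to compound (23 nL pinned per well of 250 cells).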
VP16 counter = counter-screen for ROR gamma inhibitors: Gal4-VP16 reporter | AID 2546 | Drosophila S2 Gal4-VP16 UAS-luciferase, luminescence, 20 h | Potency, µM (doses to about 53.6 µM), most hits filed as inhibitors | 310,000 tested, 3.5% active;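 note: Gal4-VP16 expression switched on by copper sulfate through the metallothionein promoter; nearly all actives have a fitted effect of over 50% in size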
A number is an active result; - = inactive; ? = inconclusive; . = no result given; [ ] = another dose, or the depositor's remark. Unless noted, calls come from the whole dose curve; as a rule, active = well fitted curve in the direction sought with a large enough effect; inconclusive = small, poorly fitted or top-dose-only effect, or another doubt; inactive = no such curve, though single readings can be large; an effect the other way counts as inactive or inconclusive.

SMILES	MCF10A rereplic	IL-1B inflam inh	RORgamma inh	SW480 rereplic	VP16 counter
Cc1cc(=O)n2nc(N3CCCC3C(=O)Nc3cccc(Cl)c3C)sc2n1 (configuration not stated)	-	-	16µM	-	-
O=C(N/N=C/c1cn(-c2ccccc2)nc1-c1ccc2c(c1)OCCO2)c1ccncc1	-	-	2.24µM	?	5.01µM
COc1cc(CN2C(=O)C(C)ON=C2c2ccccc2F)cc(OC)c1 (configuration not stated)	.	-	.	.	.
CC(C)CNC(=S)NC1CCCC1	-	-	10µM	-	?
Cc1ccc(C(C(=O)NC2CCCC2)N(C(=O)Cc2cccs2)c2ccc(C)c(C)c2)o1 (configuration not stated)	-	-74	-	?	-
Cc1ccc2c(Cl)cc(Cl)c(OCC(=O)N3CCCC3)c2n1	-	-	14µM	-	?
COc1ccc(CN2CCCC(C(=O)c3ccc(Cl)cc3)C2)cc1Cn1cccn1 (configuration not stated)	?	-91.6	?	?	-
C/C(N)=C(/C#N)C(=O)CSc1nc2ccccc2c(=O)n1Cc1ccc(F)cc1	-	-	2.8µM	-	3.5µM
COc1cccc(-c2cc(C(=O)N3CCOCC3)no2)c1	-	-	?	-	?
C=C(C(C)=O)C(O)c1ccc2ccccc2c1 (configuration not stated)	.	.	-	.	-
Cc1ccc(S(=O)(=O)c2c(C(=O)c3ccccc3)cnc3cc4c(cc23)OCCO4)cc1	-	-61.1	?	-	-
Cc1[nH]nc(-c2ccc(OCc3cnn(-c4ccccc4)c3)c(C)c2O)c1Oc1ccccc1	16.4µM	-	7.94µM	?	?
O=C1OCCN1C(=O)[C@H]1[C@H](c2ccc(F)cc2)C(c2ccccc2)=NN1c1ccccc1	5.17µM	-	-	20.6µM	-
CCOC(=O)C1=CCC(c2ccccc2C)N(S(=O)(=O)c2ccc(C)cc2)C1 (configuration not stated)	.	-	.	.	.
CS(=O)(=O)Nc1ccc(C(=O)Nc2ccc3ccccc3c2)cc1	-	-	-[1.91 µM]	-	-
Cc1ccc(Cn2c(=S)[nH]c3ccc(N4CCOCC4)cc3c2=O)o1	?	?	3.16µM	23.1µM	3.98µM
CC(C)CNc1ncnc2c1sc1nc(N3CCOCC3)c3c(c12)CC(C)(C)OC3	-	-	-	-	-
O=C(/C(=C/O)N=Nc1ccccc1)c1ccncc1	?	-	-	-	-
O=C(CCN1CCN(CCO)CC1)Nc1ccc(C2CCCC2)cc1	-	-	-	?	-[10 µM]
CN1CCN(CCNC(=O)Cn2c(=O)c3cccn3c3ccc(F)cc32)CC1	-	-	-	-	-
Fc1ccc(NC(=S)NC2CCCCC2)c(F)c1F	-	-	8.91µM	-	7.08µM
CCCN(CCC)C(=O)CC(c1ccccc1)c1ccc(C)cc1O (configuration not stated)	-	-	-	-	-
Cc1ccc(-c2nnc(N3CCC(C)CC3)c3ccccc23)cc1	?	-	?	?	?
NC(=O)COc1ccccc1	-	-	-	-	-
COCCn1c(C)cc(C(=O)COC(=O)c2ccc([N+](=O)[O-])o2)c1C	-	-	13µM	-	-
SMILES	MCF10A rereplic	IL-1B inflam inh	RORgamma inh	SW480 rereplic	VP16 counter
COc1ccc(NC(=O)c2cccc3c(-c4ccc(O)c(OC)c4)coc23)cc1	.	-	.	.	.
Cc1cccc(-n2cc(CN3CCCN(C=O)CC3)c(-c3cccc(F)c3)n2)c1	-	-	-	-	-
N#Cc1ccc(CN2CC[C@@]3(CCCN(C(=O)c4cccc(F)c4)C3)C2)cc1	.	.	-	.	-
CCC(C)N1C(=O)N(c2cccc(Cl)c2)C(C)(O)CC1(C)C (configuration not stated)	-	-	5µM	-	-
O=C(NC1CCS(=O)(=O)C1)/C(=C\c1ccco1)NC(=O)c1ccccc1 (configuration not stated)	-	-63.2	-	-	-
Cc1ccc(NC(=O)c2ccccc2OCC(=O)Nc2ccccc2F)cc1S(=O)(=O)N(C)C	-	-	.	-	.
CCn1c(SCC(=O)Nc2ccc(-c3nc4ccc(C)cc4s3)cc2)nnc1-c1ccccc1	-	.	11µM	-	18µM
Cc1nnc2n1N=C(c1ccc(F)cc1F)CS2	-	-	.	-	.
COc1ccccc1N1CCN(C(=O)c2cc(=O)c3c(C)cc(C)cc3o2)CC1	-	-	-	?	-
O=C(Nc1ccc(CN2CCOCC2)cc1)c1ccc(-c2ccc(Cl)cc2Cl)o1	?	-56	-	?	-
O=C(c1ccco1)N1CCc2[nH]nc(-c3ccc(Cl)cc3)c2C1	-	-72	-	-	-
COC(=O)c1sccc1NC(=S)N1CCCCC1	-	-	-	-	-
CCS(=O)(=O)N1CCN(C(=O)c2ccco2)CC1	8.2µM	-	-	-	-
O=C(CSCc1ccccc1)N1CCN(c2ccccc2)CC1	-	-	-	?	-
CC(C)(C)c1cc(-c2n[nH]c(=S)n2-c2ccc(Cl)cc2)n[nH]1	-	-	7.08µM	-[9.22 µM]	-
Cc1cccc(NC(=O)c2cccc(NC(=O)c3ccco3)c2)c1	-	-	.	-[1.84 µM]	.
COc1ccc(-c2nc3cc(C)c(Br)c(C)n3c2Cc2ccc(C)cc2)cc1OC	.	-	.	.	.
Cc1snc(SCC(=O)N/N=C(\N)COc2ccc(F)cc2)c1C#N	-	-	2.5µM	-	4.5µM
COCCNC(=S)N(c1ccccc1)C(C)C	-	-	-	-	-
CCCCNC(=O)C1C(c2ccc(C(F)(F)F)cc2)=Nc2ccccc2N1C(=O)c1ccc2nc(C)[nH]c2c1 (configuration not stated)	.	-	.	.	.
CC(C)NC(=O)C1(C)CN(S(C)(=O)=O)CC(=O)N1CCc1ccccc1 (configuration not stated)	.	-	.	.	.
CCC1=C(OC(=O)N(CC)CC)N2C(=O)OC(=NCCOC)[C@]2(C)[C@H]2C1=CC[C@H]1C(=O)N(C)C(=O)[C@H]12	.	.	-	.	-
O=C(c1cccc(C(F)(F)F)c1)C1CCCN(Cc2cccn2-c2ncccn2)C1 (configuration not stated)	-	-68	-	-	-
Cc1ccc(/C=N/Nc2ccc3ccccc3n2)o1	-	-107	13µM	?	18µM
CC1(C)Cc2c(cnn2-c2ccc(F)cc2)C(NC(=O)CN2CCCCC2=O)C1 (configuration not stated)	-	-	3.55µM	-	15.8µM
COc1ccc(-c2[nH]ncc2/C=C(/C#N)C(=O)NC2CCCCCC2)cc1	10µM	-88.2	-	12.6µM	?
OC(COc1ccc2c(c1)CCC2)CN1CCN(c2ccccc2F)CC1 (configuration not stated)	-	-52.6	-	-	-
O=S1(=O)N[C@H](Cc2ccccc2)COc2cc(N3CCC[C@H]3CO)ccc21	.	-	.	.	.
Cc1ccc(C2=NN(S(=O)(=O)c3ccccc3)C(c3ccccc3O)C2)cc1 (configuration not stated)	-	-	-	-	?
COc1cccc(S(=O)(=O)N(C)C[C@@H]2OCc3cnnn3CCCC(=O)N([C@@H](C)CO)C[C@@H]2C)c1	.	-	.	.	.
